Screens: PubChem, National Center for Advancing Translational Sciences (NCATS)
DRD3 antagonist = antagonists of human D3 dopamine receptor. P35462. D3R cells, DiscoveRx beta-arrestin luminescence, antagonist mode; hits give low values. max response, negative = inhibition, %. 360,000 tested, 2.5% active; in the data active = max response below about -50%; inconclusive = no clear call, values can overlap the other calls; note: % is set by controls: 0 for no effect and ±100 for the full control effect
Target sequence (P35462 whole entry, looked up): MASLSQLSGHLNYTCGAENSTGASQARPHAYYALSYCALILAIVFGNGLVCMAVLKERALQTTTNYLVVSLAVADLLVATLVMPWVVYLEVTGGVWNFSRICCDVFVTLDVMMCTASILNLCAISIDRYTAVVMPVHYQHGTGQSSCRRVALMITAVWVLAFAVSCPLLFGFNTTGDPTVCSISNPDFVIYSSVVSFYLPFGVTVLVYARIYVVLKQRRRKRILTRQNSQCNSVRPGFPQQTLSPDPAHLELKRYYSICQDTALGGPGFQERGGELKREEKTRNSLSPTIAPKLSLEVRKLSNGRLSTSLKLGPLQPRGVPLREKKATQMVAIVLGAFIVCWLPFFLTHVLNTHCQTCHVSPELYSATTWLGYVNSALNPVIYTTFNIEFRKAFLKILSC
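Cells expressing the human receptor were seeded at 1500 cells/well, incubated overnight at 37 degrees C in 5% CO2, then exposed to library compounds with dopamine controls for 90 minutes at 37 degrees C before luminescent detection.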
TDP1 cell CPT = growth inhibition of DT40 Tdp1-/-;hTDP1 cells with camptothecin (screen for TDP1 inhibitors). 420,000 tested, 12% active. Potency, µM (titrated, usually from 46.2 µM), without a hit: top-dose activity change, negative = growth inhibition, hits mostly inhibitors. chicken DT40 Tdp1-/-;hTDP1 cells + 20 nM CPT, ATP luminescence, 48 h; note: potency is the fitted concentration of half-maximal effect; % is set by controls: 0 for no effect and ±100 for the full control effect; nearly all actives have a fitted effect of over 55% in size
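Cell growth measured by CellTiter-Glo luminescence after a minimum 48 h, 37 C compound exposure with 20 nM CPT in Tdp1-knockout DT40 cells stably expressing hTDP1, seeded 400/well; qHTS titration format.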
D3 ag = activates the human D3 dopamine receptor; P35462; D3R DiscoveRx beta-arrestin cells, luminescence, 90 min; AID 652048; 410,000 tested, 0.58% active; max activation, %; in the data active = max activation above about 30%; note: 0% is about no effect
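Agonist mode: compounds and dopamine controls were applied to plated cells for 90 min at 37 degrees C after an overnight attachment at 1500 cells/well. Luminescent read-out followed 30 - 60 minutes at room temperature with DiscoveRx detection reagent.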
IL-1B inflam inh = blocks inflammasome-driven IL-1 beta release; THP-1 LPS/ATP IL-1B secretion, AlphaLISA, 16 h; hits give low values; activity change, % at 57.5 µM; 360,000 tested, 4.7% active; AID 743279; in the data active = activity change below about -50%; inconclusive = mostly about -30% to -49%; note: % is set by controls: 0 for no effect and ±100 for the full control effect
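THP-1 cells pretreated 1 hr with compounds (up to 57.5 uM final), then stimulated with LPS (250 ng/mL final) plus ATP (1.25 mM final); secreted IL-1B measured by AlphaLISA after 16 hr, decreased signal indicating inhibition.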
TDP1 cell noCPT = qHTS for Inhibitors of human tyrosyl-DNA phosphodiesterase 1 (TDP1): qHTS in cells in absence of CPT | DT40 Tdp1-/- hTDP1 cells, no CPT, ATP luminescence, 48 h | Potency, µM (top dose mostly 46.2 µM), for inactives: at the highest dose activity change, negative = growth inhibition, most hits filed as inhibitors | 420,000 tested, 15% active | AID 686978, 2013; note: potency is the fitted concentration of half-maximal effect; % is set by controls: 0 for no effect and ±100 for the full control effect; nearly all actives have a fitted effect of over 55% in size
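Growth of hTDP1-complemented DT40 Tdp1-knockout cells is measured by ATP luminescence after at least 48 hr compound exposure at 37 °C, with DMSO substituting for the 20 nM CPT used in the parallel screen.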
ClpP mod = qHTS Assay for Activators of ClpP | ATP-dependent Clp protease proteolytic subunit (Bacillus subtilis (strain 168)), P80244 | purified B. subtilis ClpP, FRET peptide cleavage, 20 min | Potency, µM (top dose mostly 57.5 µM), for the others: at the highest dose activity change, negative = active | 340,000 tested, 1.9% active | AID 651965, 2013; active = well fitted falling curve with a large enough effect; inconclusive = small, poorly fitted or top-dose-only effect; inactive = no such curve, though single readings can be large or run the other way; note: potency is the fitted concentration of half-maximal effect; the source files actives as falling curves though it sought activators and does not explain the sign; nearly all actives have a fitted effect of over 65% in size
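Purified B. subtilis ClpP, 10 microg/mL final in Tris/HCl pH8 with KCl, BSA, glycerol and Tween-20, cleaved an Abz/nitrotyrosine-quenched decapeptide. Fluorescence (ex 320, em 430) was read at 0 and 20 min at room temperature. Delta was normalized to 5.8 microM ADEP and DMSO/no-enzyme controls.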
The depositor's hits bear a star; ? = inconclusive; / = no result shown. Only some compounds are listed: those with a hit (about 21% of all), similar ones and a draw of the others. Unless noted, calls come from the whole dose curve; as a rule, active = well fitted inhibition curve with a large enough effect; inconclusive = small, poorly fitted or top-dose-only effect; inactive = flat fitted curve, though single readings scatter.

SMILES	DRD3 antagonist	TDP1 cell CPT	D3 ag	IL-1B inflam inh	TDP1 cell noCPT	ClpP mod
O=C(CSc1ccccc1)NCCCc1ccccc1	-29.0	2.4%	7.8	3.2	-13.3%	/
CCOc1ccc2ccccc2c1/C=N/NC(=O)CNC(=O)C(c1ccccc1)c1ccccc1	-28.7	-6.2%	-4.5	-6.3	?	-27.9%
CC(C)C[C@H]1CNC(=S)N1C[C@H]1CCCN1C[C@H](Cc1ccccc1)N1C[C@H](Cc2ccc(O)cc2)N(CCc2ccccc2)C1=S	-28.7	23.1µM*	-3.7	-28.1	13µM*	-4.9%
CS(=O)(=O)c1nc(S(=O)(=O)c2ccc(Cl)cc2)c(NCCN2CCOCC2)s1	4.5	-10.9%	10.7	-52.0*	20.2%	0.2%
Cc1ccc(N2C(=O)CC(NNc3nc4ccccc4s3)C2=O)cc1C (configuration not stated)	5.8	2.8%	1.7	-3.7	-19.4%	12.6µM*
C[C@@H]1CN([C@H](C)CO)C(=O)Cc2cc(NS(=O)(=O)c3ccc(F)cc3)ccc2O[C@H]1CN(C)Cc1ccc(C(=O)O)cc1	-5.3	-23.8%	6.0	23.6	-29.3%	-0.8%
CCOc1ccc(-n2ccnc2SCC(=O)Nc2nc3ccc(C)cc3s2)cc1	/	-1.4%	1.5	/	-23.4%	-3.8%
CCOC(=O)C1CCCN(Cc2ccc(OCc3ccccc3)cc2)C1 (configuration not stated)	-61.1*	?	-14.7	2.7	?	-4.5%
CC1=CC(c2ccc(Cl)cc2)n2nc(N3C(=O)CCC3=O)nc2N1 (configuration not stated)	-8.7	13.1%	-2.6	2.9	-5.8%	10µM*
CCCN(CCC)CCCNc1ccc(C(=O)Nc2cccc(OC)c2)cc1[N+](=O)[O-]	10.4	?	-10.6	-81.4*	?	0.3%
CCOC(=O)C1=C(O)/C(=C\c2cc(C)n(-c3ccccc3F)c2C)N=C1C	-14.4	11.6µM*	-4.3	4.6	23.1µM*	/
CCCC(=O)NC(c1ccccc1Cl)c1ccc2cccnc2c1O (configuration not stated)	-17.6	3.26µM*	12.8	107.5	5.17µM*	/
COc1cccc(CNC(=O)CSc2nc3ccccc3nc2Cc2ccccc2)c1	/	?	-1.8	/	?	-1.3%
COCCNC(=S)N/N=C(\C)c1ccc(-n2ccnc2)cc1	2.8	4.47µM*	-14.7	74.2	3.55µM*	-0.5%
COc1ccc(NC(=O)CC2Nc3ccccc3NC2=O)cc1 (configuration not stated)	/	?	3.1	/	23.1µM*	-6.2%
Cn1nc(-c2ccccc2)nc1-c1ccccc1	-24.3	?	-16.7	24.0	-27.4%	-1.7%
CC(C)OC(=O)CCC(=O)Nc1ccc(F)cc1	-9.5	-2.3%	-5.1	-4.4	12.6%	0.0%
COC(=O)c1ccccc1N(C)S(=O)(=O)c1cc2c3c(c1)CCC(=O)N3CCC2	-1.7	?	-9.3	32.8	?	-2.7%
COc1cc2c(cc1OC)CN(C(=O)c1cc(C3CC3)nn1-c1ccccc1)CC2	-1.6	18.4µM*	0.7	-55.3*	?	-1.4%
O=c1cc(Nc2ccc3c(c2)OCO3)[nH]c(=O)n1-c1ccc(Br)cc1	22.6	?	7.6	19.9	23.1µM*	-21.9%
CN(C)CCN1C(=O)c2cccc3cc([N+](=O)[O-])cc(c23)C1=O	26.7	0.206µM*	-4.0	-101.9*	0.259µM*	-3.0%
CCC(=O)N1CCc2cc(Br)cc(S(=O)(=O)N3CCC(C(=O)Nc4ccccc4CC)CC3)c21	/	?	2.9	/	?	0.1%
CN(C)C(=O)CCC(=O)NCC1Cc2cccc(-c3ccccc3C(F)(F)F)c2O1 (configuration not stated)	/	?	/	/	-22.9%	/
Clc1ccccc1NN(Cc1ccccn1)c1ccccc1Cl	-21.5	?	3.1	50.3	23.1µM*	2.5%
CCOC(=O)c1ccc(N2CCN(c3cccc(Cl)c3)CC2)c(NC(=O)Nc2ccc(OC)cc2OC)c1	/	-15.7%	-9.2	/	-10.2%	-13.3%
